From PubChem
TDP1 cell CPT – growth inhibition of DT40 Tdp1-/-;hTDP1 cells with camptothecin (screen for TDP1 inhibitors); actives 12% (n = 420,000); AID 686979; chicken DT40 Tdp1-/-;hTDP1 cells + 20 nM CPT, ATP luminescence, 48 h; Potency, µM (highest dose often 46.2 µM), for inactives: at the top dose activity change, negative = growth inhibition, usual class: inhibitors; note: potency is the fitted concentration of half-maximal effect; nearly all actives have a fitted effect of over 55% in size
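Chicken DT40 Tdp1-/- cells complemented with human TDP1, 400 cells/well, exposed to compounds plus 20 nM camptothecin for at least 48 h at 37 C; viability read as ATP content by CellTiter-Glo luminescence.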
TDP1 cell noCPT – qHTS for Inhibitors of human tyrosyl-DNA phosphodiesterase 1 (TDP1): qHTS in cells in absence of CPT. actives 15% (n = 420,000). DT40 Tdp1-/- hTDP1 cells, no CPT, ATP luminescence, 48 h. Potency, µM (top dose mostly 46.2 µM), for inactives: top-dose activity change, negative = growth inhibition, usual class: inhibitors; note: potency is the fitted concentration of half-maximal effect; nearly all actives have a fitted effect of over 55% in size
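Growth of hTDP1-complemented DT40 Tdp1-knockout cells is measured by ATP luminescence after at least 48 hr compound exposure at 37 °C, with DMSO substituting for the 20 nM CPT used in the parallel screen.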
IL1B secr inh – blocks inflammasome-driven IL-1 beta release. THP-1 LPS/ATP IL-1B secretion, AlphaLISA, 16 h; stronger effect = lower value. actives 4.7% (n = 360,000). activity change, % at 57.5 µM; in the data active = activity change below about -50%; inconclusive = mostly about -30% to -49%
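Secreted IL-1B measured by AlphaLISA bead assay after 16 h compound exposure of THP-1 cells; compounds (final up to 57.5 uM) added 1 h before LPS (250 ng/mL) and ATP (1.25 mM) stimulation; lower signal means less secretion.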
HT1080 IDH1KD tx – HT-1080 IDH1 knockdown cell toxicity (counter line); HT-1080 IDH1 knockdown viability, ATP luminescence, 48 h; Potency, µM (titrated, usually from 46.1 µM), inactives show at the top dose activity, negative = toxicity, usual class: cytotoxic; actives 2% (n = 360,000); AID 686971;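 note: potency is the fitted concentration of half-maximal effect; 0% = DMSO wells and -100% = cell-free medium wells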
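HT-1080-IDH1KD cells (IDH1 knocked down), 750/well in RPMI with 5% FBS, treated with compound 48 h at 37 degrees C. Viability by CellTiter-Glo luminescence, normalised to DMSO and no-cell wells; concentration-response curves classed.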
ELG1 repair inh – blocks ELG1-dependent DNA repair in HEK293T cells; actives 2.3% (n = 330,000); AID 504467; Potency, µM (titrated, usually from 46.1 µM), without a hit: at the top dose activity change, negative = inhibition, hits mostly inhibitors; HEK293T ELG1-luciferase reporter, luminescence, 16 h; DNA damage induced by 5-fluorouridine; note: potency is the fitted concentration of half-maximal effect; nearly all actives have a fitted effect of over 55% in size
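Reporter activity after DNA damage by 5-fluorouridine is monitored. Compound-treated cells incubate 16 hr at 37 °C, then ONE-Glo is added for 30 min before luminescence reading.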
HT1080-NT tox – kills 2HG-producing HT-1080-NT fibrosarcoma cells; Potency, µM (doses to about 46.1 µM), for the others: at the top dose activity, negative = less viability, most hits filed as cytotoxic; actives 1.6% (n = 360,000); HT-1080-NT fibrosarcoma viability, CellTiter-Glo ATP luminescence, 48 h; AID 686970;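 note: NT is the 2HG producing partner of a matched IDH1 knockdown line; potency is the fitted concentration of half-maximal effect; 0% = DMSO-treated cells and -100% = media-only wells without cells; nearly all actives have a fitted effect of over 55% in size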
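HT-1080-NT; 750 cells/well; 5% FBS RPMI; 48 h compound, 37 degrees C; CellTiter-Glo luminescence; curve fitting and curve-class assignment.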
The depositor's hits bear a star; ? = inconclusive; nt = no result given; [ ] = remark or other dose. Compounds with a hit are over-represented: about 19% of the library has one in this group of screens. Unless noted, calls come from the whole dose curve; as a rule, active = well fitted curve in the direction sought with a large enough effect; inconclusive = small, poorly fitted or top-dose-only effect, or another doubt; inactive = no such curve, though single readings can be large; an effect the other way counts as inactive or inconclusive. Unless noted, % is set by controls: 0 for no effect and ±100 for the full control effect.

SMILES | TDP1 cell CPT | TDP1 cell noCPT | IL1B secr inh | HT1080 IDH1KD tx | ELG1 repair inh | HT1080-NT tox
Nc1ccc2nc(NC(=O)C3CCCCC3)sc2c1 | ? | -15% | ? | -1% | ? | -18%
COc1cc(Cl)c(C)cc1NC(=O)COC(=O)c1cc[n+]([O-])cc1 | 8% | 16% | 24 | 24% | 19% | 14%
COc1cc(N)c(NC(=O)/C=C/c2nc3cc(OC)c(OC)cc3[nH]2)cc1OC | -26% | -5% | nt | nt | nt | nt
COc1cccc(/C=C/C(=O)c2ccc(C)c([N+](=O)[O-])c2)c1 | ? | 21µM* | -83* | -24% | ? | ?
Nc1nc2ccc(NC(=O)c3ccco3)cc2s1 | 8% | -17% | 6 | 2% | ? | -16%
COc1cc(C(=O)N/N=C(\C)c2ccc3c(c2)OCO3)cc(OC)c1OC | 1.6µM* | 1.6µM* | 83 | 3.7µM* | -22% | 2.1µM*
O=C(O)C1CCCN(S(=O)(=O)c2ccc(Br)s2)C1 (stereo not given) | 2% | -7% | -3 | ? | -2% | 15%
CCc1ccc(C(=O)c2cn(CC(=O)Nc3cccc(OC)c3)c3cc4c(cc3c2=O)OCO4)cc1 | -12% | ? | nt | nt | nt | nt
O=C(c1ccco1)N1N=C(c2ccc(Cl)cc2)CC1c1ccco1 (stereo not given) | 18µM* | 9.2µM* | ? | -3% | -20% | ?
CCOC(=O)c1ccc(N2CCN(c3cc(Cl)ccc3C)CC2)c(NC(=O)Nc2cccc(OC)c2)c1 | 16µM* | 9.2µM* | nt | nt | nt | nt
CN(C)c1ccc(C(=O)Nc2ccc(CN3CCS(=O)(=O)CC3)cc2)cc1 | -4% | -36% | ? | -3% | ? | -4%
Cc1noc(C)c1COc1ccc(C(=O)NNC(=O)c2ccccc2)cc1 | 5.2µM* | 4.6µM* | 20 | 15µM* | -3% | ?
Cc1ccc(S(=O)(=O)N2CCC(=O)N([C@H](COCc3cccc(Cl)c3)Cc3ccccc3)CC2)cc1 | ? | 21µM* | 28 | -9% | nt | -6%
COc1cc(Nc2ncc3c(n2)CCN(Cc2cc(Br)cs2)C3)cc(OC)c1 | 16µM* | 23µM* | nt | nt | nt | nt
COC(=O)c1c(N)sc(Cc2ccccc2)c1C | -11% | 25% | 3 | -2% | -3% | -2%
COc1cc2c(C(=O)NCCN(C)C)cn(CC(C)C)c(=O)c2cc1OC | -11% | 9% | 32 | ? | ? | 7%
CC(C)OC(=O)Nc1ccc2c(c1)N(C(=O)CCN(C)C)c1ccccc1CC2 | -27% | -1% | -13 | 8% | 1% | 2%
CCCCN(C(=O)CCCc1nc2ccccc2s1)c1c(N)n(CC(C)C)c(=O)[nH]c1=O | -10% | -1% | 9 | 14% | 9% | 11%
CN(CC(=O)NCC(=O)Nc1ccc(F)cc1)CC(=O)Nc1ccc(Cl)c(C(F)(F)F)c1 | -27% | -19% | -72* | -11% | nt | -1%
COc1cccc(-c2sc3ccc(OC)cc3c2C#CCCO)c1 | 26µM* | ? | 16 | -17% | -18% | -14%
O=C(COC(=O)c1cccc(Cl)c1)Nc1cc(S(=O)(=O)N2CCOCC2)ccc1N1CCOCC1 | -22% | -17% | 3 | -4% | nt | -3%
CCN(c1ccccc1)S(=O)(=O)c1ccc(C(=O)Nc2ccncc2)cc1 | 23µM* | 21µM* | -15 | -21% | -14% | -8%
